Assay outcomes from PubChem.
Rows were chosen to be rich in hits. Some 28% of all compounds tested hit in one or more screens of this group.
CD11b adhes inh – CD11b/CD18-fibrinogen binding inhibition; inhibition, % at 10 µM; K562 CD11b/CD18 adhesion to fibrinogen, ATPlite luminescence; Mn2+ added to activate the integrin; AID 1497; 93,000 compounds, 0.54% hits;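 active = primary inhibition of 50% or more at 10 µM, then 40% or more on retest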
CYP2C19 inhib – blocks human cytochrome P450 2C19. P33261. inhibition, % at 5 µM. AID 778. 96,000 compounds, 21% hits. CYP2C19 Supersomes, luciferin-H EGE luminescence, 30 min;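 active = CYP2C19 inhibition above a set limit at 5 µM in the primary screen, cut at about 50% in these data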
Target sequence (P33261 whole entry, looked up): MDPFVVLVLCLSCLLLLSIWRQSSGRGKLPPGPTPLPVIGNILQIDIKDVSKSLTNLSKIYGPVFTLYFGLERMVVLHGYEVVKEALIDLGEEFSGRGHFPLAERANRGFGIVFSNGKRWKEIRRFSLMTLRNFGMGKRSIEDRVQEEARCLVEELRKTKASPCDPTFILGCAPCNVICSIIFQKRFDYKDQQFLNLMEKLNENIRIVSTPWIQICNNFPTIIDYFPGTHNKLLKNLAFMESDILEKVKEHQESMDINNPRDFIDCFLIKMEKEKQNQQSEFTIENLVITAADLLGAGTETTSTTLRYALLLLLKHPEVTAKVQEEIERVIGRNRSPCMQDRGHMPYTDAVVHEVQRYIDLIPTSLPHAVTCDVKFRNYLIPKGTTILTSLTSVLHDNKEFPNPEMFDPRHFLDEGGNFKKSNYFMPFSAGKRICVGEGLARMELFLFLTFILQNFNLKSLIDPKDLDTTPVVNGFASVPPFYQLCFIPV
Mac1 fbg enh – enhancers of human CD11b/CD18 binding to fibrinogen. P05107+P11215. K562 CD11b/CD18 adhesion to fibrinogen, ATPlite luminescence. activation, % at 10 µM. 93,000 compounds, 0.07% hits;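 active = 10 µM primary screen giving 50% or more activity, confirmed by 40% or more on retest at that dose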
CYP2C19 activ – cytochrome P450 2C19 (human) activation; P33261; recombinant CYP2C19, luciferin-H EGE luminescence; active compounds read high; 0 = fully inhibited enzyme, 1 = untreated enzyme; activation factor at 5 µM; 96,000 tested, under 10 active; AID 1025;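 active = activation factor of at least 2 at 5 µM in the primary screen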
CYP2C9 activ – increases human cytochrome P450 2C9 activity; AID 1024; recombinant CYP2C9, luciferin-H conversion, luminescence; active compounds read high; factor 1 = untreated enzyme, 0 = blocked; activation factor at 5 µM; 96,000 compounds, 1.4% hits; P11712;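 active = activation factor of 2 or more for CYP2C9 at a 5 µM dose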
CYP2C9 inh – human CYP2C9 inhibition. CYP2C9 Supersomes, luciferin-H conversion, luminescence. inhibition, % at 5 µM. 96,000 compounds, 20% hits. AID 777;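 active = blocking of liver enzyme CYP2C9 beyond about 50% at 5 µM, limit read from the data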
Of the large screens only hits and unclear results are named; the others gave an inactive call.

CCOC(=O)NC1(C(F)(F)F)C(=O)N(Cc2ccccn2)C2=C1C(=O)CC(C)(C)C2 (stereo unspecified)	none
CC(=O)c1cc(CN2C(=O)c3ccccc3C2=O)cs1	CYP2C19 inhib 95.6
CC(C)(C)n1nc(-c2ccc(Cl)cc2)c2c(N)ncnc21	CYP2C19 inhib 59 (no result: CD11b adhes inh, Mac1 fbg enh)
Cn1c(=O)n(C)c2cc(NC(=O)CSc3nnc(-c4ccccc4O)n3-c3ccccc3)ccc21	none
CCN(CC)S(=O)(=O)c1ccc(-n2cnnn2)c(C)c1	none
Cc1ccc(-n2nnnc2Sc2nc([N+](=O)[O-])nn2C)cc1C	none (no result: CYP2C19 inhib, CYP2C19 activ, CYP2C9 activ, CYP2C9 inh)
CCOC(=O)c1c(NC(=O)CSc2nnc(-c3ccncc3)n2Cc2ccco2)sc(C)c1C	CYP2C19 inhib 83.5, CYP2C9 inh 86.6
O=C(Cn1nnc(-c2ccncc2)n1)NCCc1ccccc1	CYP2C19 inhib 72.6, CYP2C9 inh 72.1
CC(C)(C)n1nnnc1CN(Cc1ccco1)Cc1cc2cc3c(cc2[nH]c1=O)OCO3	none
O=C(CN1C(=O)CCSc2ccccc21)Nc1ccc2c(c1)OCCO2	none
COc1ccc(S(=O)(=O)Nc2cc(OC)c(NC(=O)c3ccco3)cc2OC)cc1	CYP2C19 inhib 57.2, CYP2C9 inh 94.3
CCNC(=O)OCC12CC3CC(CC(C3)C1)C2	none (no result: CYP2C19 inhib, CYP2C19 activ, CYP2C9 activ, CYP2C9 inh)
CS(=O)(=O)N(CC(=O)Nc1ccc2c(c1)OCO2)c1ccc2c(c1)OCO2	none
COc1ccc(-c2csc(Nc3ncccc3C)n2)cc1OC	none
O=S(=O)(Nc1cccc2c1ccc1cccn12)c1cccs1	CYP2C9 inh 58.9 (no result: CD11b adhes inh, Mac1 fbg enh)
CCC(=O)OCc1c(C(F)(F)F)nn(C)c1Sc1ccc(Cl)cc1	CYP2C19 inhib 75, CYP2C9 inh 60 (no result: CD11b adhes inh, Mac1 fbg enh)
CCC1(C)Cc2c(sc3nnn(CC(=O)Nc4ccccc4)c(=O)c23)CO1 (stereo unspecified)	CYP2C19 inhib 89, CYP2C9 inh 68
Cc1cc(C)nc(Sc2nc(Cl)nc(N(c3ccccc3)c3ccccc3)n2)n1	CYP2C19 inhib 67, CYP2C9 inh 52
Cc1ccc(C(=O)c2cn[nH]c2-c2cc(Cl)ccc2O)cc1	CYP2C19 inhib 96, CYP2C9 inh 80
O=c1c(S(=O)(=O)c2ccc(Cl)cc2)cn(Cc2ccccc2F)c2ccc(F)cc12	none (no result: CYP2C19 inhib, CYP2C19 activ, CYP2C9 activ, CYP2C9 inh)
COc1ccc(OC)c(S(=O)(=O)N2CCN(c3ccccn3)CC2)c1	CYP2C19 inhib 82.7, CYP2C9 inh 76.8 (no result: CD11b adhes inh, Mac1 fbg enh)
COc1cc(NC(=O)Cc2ccccc2)cc(OC)c1	CYP2C19 inhib 94.2
O=C(NC12CC3CC(CC(C3)C1)C2)N1CCC(O)CC1	none
Cc1[nH]c2ccccc2c(=O)c1SC(F)(F)C(F)C(F)(F)F (stereo unspecified)	CYP2C19 inhib 58 (no result: CD11b adhes inh, Mac1 fbg enh)
Cc1cc(C)n2ncc(C(=O)NCCc3ccccc3)c2n1	none
COc1ccc(-c2[nH]ncc2-c2ccc(Cl)cc2)c(O)c1	CYP2C19 inhib 75
COCc1[nH]nc2c1C(c1cc(OC)c(O)c(OC)c1)C(C#N)=C(N)O2 (stereo unspecified)	none
CCOc1cc(NC(=S)Nc2ccccc2)c(OCC)cc1NC(=O)c1ccc(OC)cc1	CYP2C9 inh 69 (no result: CD11b adhes inh, Mac1 fbg enh)
CCSc1nnc(NC(=O)C2(C)Cc3ccccc3C(=O)O2)s1 (stereo unspecified)	CYP2C9 inh 73.5
Cn1c(=O)c2c(nc(SCCOc3ccc4ccc(=O)oc4c3)n2C)n(C)c1=O	none
Cc1cc(C)cc(-n2c(SCC(=O)Nc3cccc(S(=O)(=O)NC4=NCCCCC4)c3)nc3ccccc3c2=O)c1	none (no result: CYP2C19 inhib, CYP2C19 activ, CYP2C9 activ, CYP2C9 inh)
COC(=O)c1cccc(NC(=O)CN(c2ccc3c(c2)OCO3)S(C)(=O)=O)c1C	CYP2C19 inhib 90.1, CYP2C9 inh 70.8
CCOC(=O)c1[nH]c(C)c(C(=O)OCCOc2cccc(C)c2)c1C	none (no result: CYP2C19 inhib, CYP2C19 activ, CYP2C9 activ, CYP2C9 inh)
O=C(CSc1nnc(CN2CCCCC2)n1-c1ccccc1)c1ccc2c(c1)OCO2	none (no result: CYP2C19 inhib, CYP2C19 activ, CYP2C9 activ, CYP2C9 inh)
Cc1ccc(NC(=O)CN(C)C(=O)CN2C(=O)NC(C)(c3ccccc3)C2=O)cc1 (stereo unspecified)	none
CN(C)/C=N/c1ncc(C(=O)c2ccccc2)s1	none
COc1ccc(S(=O)(=O)N2CCCC2C(=O)NCc2cccs2)cc1 (stereo unspecified)	CYP2C19 inhib 68, CYP2C9 activ 3.1
CCOC(=O)c1c(NC(=O)c2ccco2)sc2c1CCCC2	CYP2C9 inh 56
Cc1ccc(-c2cc(C(=O)Nc3c(C#N)cnn3C)no2)cc1	CYP2C9 inh 56
COc1cccc(CSc2nc3sc(C)c(C)c3c(=O)n2Cc2ccco2)c1	CYP2C19 inhib 56.2, CYP2C9 inh 78.0
COc1cc(C)ccc1OCCCOc1ccccc1Cl	none
c1ccc(CCn2nnnc2C(c2cccs2)N2CCOCC2)cc1 (stereo unspecified)	none
CCSc1nnc(NC(=O)c2cccc(OCc3c(C)noc3C)c2)s1	CYP2C19 inhib 88.1, CYP2C9 inh 86.3
CCC(=O)NNc1ncnc2ccccc12	none (no result: CYP2C19 inhib, CYP2C19 activ, CYP2C9 activ, CYP2C9 inh)
Cn1c(=O)c2c(ncn2CC(=O)OCc2ccccc2)n(C)c1=O	CYP2C9 inh 63
CCN(CC)c1nc(C)c(C(C)=O)cc1C#N	CYP2C19 inhib 53.5
C=C(C)c1cccc(C(C)(C)NC(=O)Nc2ncccn2)c1	none
Cc1ccc(CNC(=O)CCS(=O)(=O)c2ccc(Br)s2)o1	none
Cc1nc(NS(=O)(=O)c2ccccc2)sc1NC(=O)OCCN(C)C	none
CCOC(=O)c1c(C)[nH]c(C)c1C(=O)CN1C(=O)NC(CC(C)C)C1=O (stereo unspecified)	CYP2C19 inhib 59.1
N/C(COc1ccccc1)=N\NC(=O)c1cccnc1Oc1ccccc1	none
C=C1CSc2nc3ccccc3c(=O)n21	none
Cc1ccc(CC2CC(=O)N(c3cc(C)on3)C2=O)cc1 (stereo unspecified)	CYP2C19 inhib 53.7
O=C(Nc1ccc(O)c(-c2nc3ccccc3o2)c1)C1(c2ccc(Br)cc2)CCCC1	none (no result: CYP2C19 inhib, CYP2C19 activ, CYP2C9 activ, CYP2C9 inh)
CCOC(=O)C1=C(c2ccccc2)NC(=S)NC1C (stereo unspecified)	CYP2C19 inhib 52
CCOC(=O)c1sc2nc(N3CCOCC3)c3c(c2c1N)CCN(Cc1ccccc1)C3	none
O=C(NCCOC(=O)c1ccncc1)c1ccccc1	CYP2C19 inhib 71, CYP2C9 inh 92
O=C(CSc1nc2ccccc2[nH]1)N1c2ccccc2Sc2ccccc21	none (no result: CYP2C19 inhib, CYP2C19 activ, CYP2C9 activ, CYP2C9 inh)
CCCCOc1ccc(C(=O)Nn2cnnc2)cc1	CYP2C19 inhib 93, CYP2C9 inh 93
Cc1ccc(-n2nc(C)c(NC(=O)CCl)c2C)cc1	none (no result: CYP2C19 inhib, CYP2C19 activ, CYP2C9 activ, CYP2C9 inh)
O=S(=O)(Nc1cccc2ccccc12)N1CCCC1	CYP2C19 inhib 67.6
